Data on 39 compounds can be found in PubChem BioAssay AID598 (SRMLSC, 2007).

SMILES strings stand for the structures. The whole screen tested about 85,000 compounds, of which about 5,100 (6%) were called active.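 How the source made its calls: active means viability at or below 40%; inactive means viability above 40%.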 For the sample, actives were picked, then their nearest neighbours and some compounds at random.

The experiment is described as follows: H69AR cell viability reduction – human, 86K library, primary screen (AID 598).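 Further: multidrug resistant small cell line overexpressing MRP-1 efflux transporter; 100% = mean luminescence of untreated control wells.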 The settings on record: H69AR lung tumor viability, ATP luminescence, 72 h; at 10 µM; hits give low values.
As a reminder, the viability is a read-out of living cells in per cent, often relative to untreated cells. Consider `Cc1cc(NC(=O)CS(=O)(=O)c2cn(C)c3ccccc23)no1`, for which the viability was 78.6% (inactive).
For `CS(=O)(=O)N(CC(=O)Nc1ccc(Cl)c(Cl)c1)C1CCCCC1`, the viability is 16.6% (active).
On to `CCC(C)Sc1nc2c(c(=O)[nH]c(=O)n2C)n1CC(O)COc1cccc2ccccc12` (centres undefined), for which the viability was 30.7% (active).
For `O=C(CCN1C(=O)c2ccccc2C1=O)Nc1cccc(F)c1`, the viability was 98.2% (inactive).
As for `CCOC(=O)c1nc(-c2ccc3c(c2)OCO3)[nH]c1C`, the figure is 36% (active); as for `COc1ccc(CCNS(=O)(=O)c2ccc(Cl)s2)cc1OC`, 93% (inactive); as for `CC(C)OC(=O)CN1C(=O)c2ccccc2C1=O`, 98% (inactive).
Turning to `O=C(Cn1c(=O)sc2ccccc21)Nc1nc2c(s1)CCCC2`, the viability was 63.2% (inactive).
`CC(C)CNC(=O)CC(c1ccccc1)c1c(O)ccc2ccccc12` (centres undefined): the viability is 92.8% (inactive).
Consider `Cc1cc(=O)oc2cc(OCC3CC(c4ccccc4Cl)=NO3)ccc12` (centres undefined), for which the viability is 27.1% (active).
For `Cc1cc(C)c2c(n1)nn1c(-n3ccnc3)cc(C)nc21`, the viability was 74.5% (inactive).
Turning to `COCCn1c(SCc2nnc(-c3ccc(OC)c(OC)c3)o2)nc2sc3c(c2c1=O)CCC3`, the viability is 51.5% (inactive).
As to `CCOc1ncccc1C(=O)OCc1cn2cc(Cl)ccc2n1`, the viability is 35.2% (active).
With `Cc1nc(SCC(=O)Nc2cc(C)on2)c2c3c(sc2n1)CCCC3`, the viability was 94% (inactive).
With `COc1ccc(CSc2nc(N3CCOCC3)c3c(c2C#N)CC(C)(C)OC3)cc1`, the viability is 92.7% (inactive).
With `CSc1nc(C)cc(SC(C(C)=O)C(=O)Nc2ccccc2)n1` (centres undefined), the viability was 100% (inactive).
Consider `O=C(CO/N=C/c1ccccc1O)NNC(=O)c1ccccc1Cl`, for which the viability is 102% (inactive).
For `Cn1nc(-c2ccc(Cl)cc2)c2cc(C(=O)NCc3ccco3)sc21`, the viability is 68.1% (inactive).
As to `COc1ccc(Nc2cc(=O)oc3ccccc23)cc1`, the viability is 18.4% (active).
With `CC(C)NC(=O)C(=O)NCCN1CCN(S(=O)(=O)c2ccc(Cl)cc2)CC1`, the viability was 94.6% (inactive).
Take `COCCOC(=O)C1=C(C)NC(=O)CC1c1cc2c(cc1Br)OCO2` (centres undefined): the viability was 97.1% (inactive).
To `O=C(Nc1cccc(F)c1)c1ccc(S(=O)(=O)N2CCCC2)cc1` belongs 84.8% (inactive); to `CN(Cc1nc2ccccc2c(=O)[nH]1)Cc1cc(=O)oc2ccc3ccccc3c12`, 91% (inactive).
To `O=C(O)CSCc1ccc(C(=O)O)o1` belongs 96.9% (inactive).
As to `CCOc1cc(N2CCOCC2)c(OCC)cc1NC(=O)COc1cccc2cccnc12`, the viability was 21.9% (active).
On to `COc1ccccc1NC(=O)c1ccc(C)s1`, for which the viability is 92.7% (inactive).
With `COc1cc(OC)nc(NC(=O)CCl)n1`, the viability is 98.7% (inactive).
To `Cn1c(Cc2cccc3ccccc23)nnc1SCC(=O)N1CCN(c2cccc(Cl)c2)CC1` belongs 38.5% (active); to `CCOc1cc(NC(=O)c2ccco2)c(OCC)cc1NC(=O)COc1ccccc1`, 91.9% (inactive).
On to `CCCC(NS(=O)(=O)c1ccc(OC)cc1)C(=O)O` (centres undefined), for which the viability was 104% (inactive).
Consider `Fc1ccc2nc(N3CCCCC3)sc2c1`, for which the viability was 90% (inactive).
As for `O=C(/C=C/NNC(=O)c1cccc(Br)c1)c1ccccc1`, the figure is 61.5% (inactive); as for `CC(=O)c1cccc(NC(=O)N2CCCC2C(=O)NCCc2ccccc2)c1` (centres undefined), 91.7% (inactive); as for `Cc1ccc(CN2CCN(/N=C/c3ccco3)CC2)c(C)c1`, 106% (inactive).
On to `CCOc1ccc(Nc2oc(Cc3ccccc3)nc2C#N)cc1`, for which the viability was 78% (inactive).
For the compound `CC1=C(C(=O)Nc2ccccc2)C(c2ccco2)C(C#N)=C(SCC(N)=O)N1` (centres undefined), the viability is 91% (inactive).
For the compound `c1ccc(Nc2n[nH]nc2-c2ccccc2)cc1`, the viability was 94.2% (inactive).
As for `CCOc1ccc(N=C2NC(=O)S/C2=C\c2ccc(O)cc2)cc1`, the figure is 47.5% (inactive); as for `CCCCc1nnc(NC(=O)CS(=O)(=O)Cc2ccccc2)s1`, 97% (inactive).
